In all, about 35,000 sequences were measured (“fluorescence intensity (a.u.)”: median about 10,000, highest 2% from about 52,000 on). Only a selection was taken, and the highest values are over-represented in it overall.
target: T1, OsWOX13 (Oryza sativa, UniProt Q5QMM3 1-267); assay: protein-binding microarray (RPBM); PBS, 2% BSA, 51.3 ng/ul salmon testes DNA, 50 uM zinc acetate, 200 nM TF, 25 C, 1 h; high values mean tight binding; conditions: protein: recombinant; tags: N-terminal polyhistidine and DsRed monomer fusion (pET32a); label: CyDye5-dUTP incorporated in the synthesized complementary strand; 3' TTTTT single-stranded linker to array surface; dsDNA, one strand shown
T1 sequence: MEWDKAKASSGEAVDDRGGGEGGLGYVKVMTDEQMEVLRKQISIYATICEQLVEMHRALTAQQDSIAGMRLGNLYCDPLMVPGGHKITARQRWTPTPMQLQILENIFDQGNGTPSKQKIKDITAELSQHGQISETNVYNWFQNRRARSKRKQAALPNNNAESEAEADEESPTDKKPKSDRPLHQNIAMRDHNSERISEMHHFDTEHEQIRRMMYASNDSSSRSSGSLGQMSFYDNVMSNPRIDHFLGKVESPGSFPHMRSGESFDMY
In short: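 Transcription factors, each fused N-terminally to a polyhistidine tag and DsRed, were expressed in E. coli BL21-CodonPlus and purified on Ni–NTA. A custom Agilent array was made double-stranded by primer extension with Cy5-dUTP and blocked with 2% BSA. It was incubated with 200 nM protein in PBS, 2% BSA, salmon testes DNA and 50 µM zinc acetate at 25 °C for 1 h, then washed. The binding signal is per-feature fluorescence intensity (arbitrary units) read on an Axon 4000B scanner.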

In order of falling binding signal:
1. GTTTGATTGATTGATTTCGTGTACCATGCGGACTTCAGATCGGAGTCACCTAGTGCAG  65100 fluorescence intensity (a.u.)
2. AATCAATTTAATAATTGATTAAACAGAGCAAATTTTAGCTCGGAGTCACCTAGTGCAG  65100 fluorescence intensity (a.u.)
3. TGATTGATTGCTTGATTGGGAGTGTCCTTTGGGCGAGCTGCGGAGTCACCTAGTGCAG  64900 fluorescence intensity (a.u.)
4. GCTTAATTGATTAATTTGCTGGACGAGGAATCTTCTATGTCGGAGTCACCTAGTGCAG  64600 fluorescence intensity (a.u.)
5. GGGCCGTGATTGATTTGCTGGCGTGTGTGATTTTCAGCTGCGGAGTCACCTAGTGCAG  62900 fluorescence intensity (a.u.)
6. TTTAATTGATAAATATTATCAATTATTAAACAGATAAGCGCGGAGTCACCTAGTGCAG  62800 fluorescence intensity (a.u.)
7. TAGTTTGTGATTGATTTGTCGACATCTGGAGGCGTCATGCCGGAGTCACCTAGTGCAG  58400 fluorescence intensity (a.u.)
8. GTTAATTTTGTCGAGTTAATTGGATCTTTGCTTTGATGGGCGGAGTCACCTAGTGCAG  57600 fluorescence intensity (a.u.)
9. TGAAATAATTAATTAAATTATCATTAAGCCCCAAACCGAGCGGAGTCACCTAGTGCAG  57300 fluorescence intensity (a.u.)
10. CTGAAACTGATTGAACTTTTGTCCATTTTCAGATCGTGTACGGAGTCACCTAGTGCAG  49400 fluorescence intensity (a.u.)
11. TAATAATTGATTAAACAGAGCAAATTTTAGCTTGCAGATACGGAGTCACCTAGTGCAG  48500 fluorescence intensity (a.u.)
12. TGACTTGATTAATTGCTTCTATGTTTGGCACCCAATTAATCGGAGTCACCTAGTGCAG  44900 fluorescence intensity (a.u.)
13. CATAATTGCTGATATTTTGTCTTTGGAGTTTGATCCATGGCGGAGTCACCTAGTGCAG  44200 fluorescence intensity (a.u.)
14. AACCCTAGATTGATTTTGCGTGTGCTGCGTGAAGACGGCACGGAGTCACCTAGTGCAG  41400 fluorescence intensity (a.u.)
15. CCTAATTACGCCATGATTTGATAATATGATGCTACAATAACGGAGTCACCTAGTGCAG  39600 fluorescence intensity (a.u.)
16. CAATTGTGAAATAATTAATTAAATTATCATTAAGCCCCAACGGAGTCACCTAGTGCAG  30300 fluorescence intensity (a.u.)
17. ATTTTGACTGATGTGACGTTTGCGTGGCTGGTTTGATTAGCGGAGTCACCTAGTGCAG  28900 fluorescence intensity (a.u.)
18. CCAAATTAAGCCATTAATTAATAAAACAATATCATTAGGACGGAGTCACCTAGTGCAG  28900 fluorescence intensity (a.u.)
19. CAAGATAATTACAAGTTTATAAAACAAACTACTACAGGGACGGAGTCACCTAGTGCAG  27200 fluorescence intensity (a.u.)
20. AGAATATGATTTTAAAATTAATTTTAGGGGAGGGTTTTACCGGAGTCACCTAGTGCAG  26000 fluorescence intensity (a.u.)
21. ATCTTTAATTTTGATATTTAATTTTAATCATTGGAAAGGGCGGAGTCACCTAGTGCAG  25000 fluorescence intensity (a.u.)
22. TTTAATTTTATGTTTTGATTTTAATCTATATCTCTTCTCTCGGAGTCACCTAGTGCAG  22600 fluorescence intensity (a.u.)
23. TAGTTAAATTTCCATTTAACTAGGGATAAATTAAATGGCTCGGAGTCACCTAGTGCAG  20200 fluorescence intensity (a.u.)
24. ATGTTCCTATCAGTTGCTAATTATTAGTGTGACATCAATCCGGAGTCACCTAGTGCAG  16300 fluorescence intensity (a.u.)
25. CAATGCTTGCTTGATTGGGAGCGCGTCGTCGAGGGCGTCGCGGAGTCACCTAGTGCAG  14400 fluorescence intensity (a.u.)
26. AGGTGTACATGATTGTTTGCTTCCTTGCTGCAGCTCGGCGCGGAGTCACCTAGTGCAG  14100 fluorescence intensity (a.u.)
27. TTTAATATTTATAATTAATGTCAAACATCAGATGTGATAGCGGAGTCACCTAGTGCAG  12700 fluorescence intensity (a.u.)
28. CATCCATCCAACTTAATTTGACAGCAACTCACTGCAGCTTCGGAGTCACCTAGTGCAG  12000 fluorescence intensity (a.u.)
29. ATTAAGTCTAATTAATCTGTTATTAGCAAATGTTTACTGTCGGAGTCACCTAGTGCAG  11100 fluorescence intensity (a.u.)
30. TAATATTTAAATTAAACCTATAATCAAGCAGATGATTTATCGGAGTCACCTAGTGCAG  8840 fluorescence intensity (a.u.)
31. CCATGATGATGAGTCATTTTAACAGTCTGCAAGTACTAAACGGAGTCACCTAGTGCAG  8500 fluorescence intensity (a.u.)
32. ACTGCTGCCGATTGACTGCTACGAGTAGCTCGCACCTGGCCGGAGTCACCTAGTGCAG  7450 fluorescence intensity (a.u.)
33. GACATATTGTCACCGGTTTTGATTAGTTGTGGATATCTGGCGGAGTCACCTAGTGCAG  6960 fluorescence intensity (a.u.)
34. CCCCATCGTCACTTATAATTTATGAATAAAACTTTTAGATCGGAGTCACCTAGTGCAG  4840 fluorescence intensity (a.u.)
35. GGGGCAAATTGGTCTTGTCATGAAAGCTAAAAGCCAAAGGCGGAGTCACCTAGTGCAG  4730 fluorescence intensity (a.u.)
36. TGATTTGATTTTCAGTTTTGCACCATGCGATCGATCGAGACGGAGTCACCTAGTGCAG  4320 fluorescence intensity (a.u.)
37. GATCGATTTGGTTTTGTTGATTTGATCTGGCCGGACAAGGCGGAGTCACCTAGTGCAG  3980 fluorescence intensity (a.u.)
38. CACTATCTGATCCTAATTACACACTGATGCAGGGGTAAATCGGAGTCACCTAGTGCAG  3790 fluorescence intensity (a.u.)
39. GGATGAAATTAGCCCATCAGCAATTACGTGTAGGCCGTAGCGGAGTCACCTAGTGCAG  3690 fluorescence intensity (a.u.)
40. GAGCAAAACAATAATTAAATATATTTTGATAATAAATTTGCGGAGTCACCTAGTGCAG  3560 fluorescence intensity (a.u.)
41. TTGTTGTTATTTAATAAATTAGGAGATCAAATATGTTATTCGGAGTCACCTAGTGCAG  3300 fluorescence intensity (a.u.)
42. GATAGATGATATACCCGTTAACAATGAGACGTTTGTGGAGCGGAGTCACCTAGTGCAG  3270 fluorescence intensity (a.u.)

From paper PMC7819943, “Rice protein-binding microarrays: a tool to detect cis-acting elements near promoter regions in rice”
